Data: PubChem BioAssay
Measured potencies and affinities stand elsewhere. The source made the active and inactive calls. Cut-off not given; nearly all actives show IC50 up to about 0.91 µM.

Biological target: Calcium-dependent protein kinase 4 (Plasmodium falciparum (isolate 3D7)) (UniProt Q8IBS5)
Assay: PfCDPK4 kinase inhibitors, biochemical, TCAMS library (AID 1159588)
Conditions: recombinant PfCDPK4, Kinase-Glo ATP depletion luminescence

Calcium-dependent protein kinase 4 (Plasmodium falciparum (isolate 3D7)), sequence (Q8IBS5 whole entry, looked up): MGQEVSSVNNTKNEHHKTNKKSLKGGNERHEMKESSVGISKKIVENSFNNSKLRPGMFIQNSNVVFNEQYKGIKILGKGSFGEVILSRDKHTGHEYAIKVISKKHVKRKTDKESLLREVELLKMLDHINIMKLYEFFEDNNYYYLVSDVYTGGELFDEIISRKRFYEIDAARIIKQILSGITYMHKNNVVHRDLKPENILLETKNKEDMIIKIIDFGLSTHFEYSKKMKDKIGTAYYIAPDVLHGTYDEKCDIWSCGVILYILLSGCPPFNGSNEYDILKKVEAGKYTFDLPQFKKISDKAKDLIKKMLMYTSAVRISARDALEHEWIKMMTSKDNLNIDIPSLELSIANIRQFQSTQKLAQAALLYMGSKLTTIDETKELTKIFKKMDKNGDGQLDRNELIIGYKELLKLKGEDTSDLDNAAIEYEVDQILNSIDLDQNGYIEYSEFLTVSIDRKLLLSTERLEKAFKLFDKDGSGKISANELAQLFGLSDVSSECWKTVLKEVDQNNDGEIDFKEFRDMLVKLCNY

outcome, inactive:
COc1ccc(CN2CCC(N3CC(c4ccccc4)(c4ccccc4)OCC3=O)C2)c(O)c1 (stereo unspecified)
CC(C)Oc1ccc(C=CC(=O)Nc2noc3ccccc23)cc1
N#Cc1ccc(Cn2ccc3c4c(N)nc(N)nc4ccc32)cc1
CC(=O)c1cccc(Nc2nc3c(C#N)c(OCc4cc(Cl)cc(Cl)c4)ccc3[nH]2)c1
CCN(CC)CCCN(Cc1ccc(-c2ccc(C(F)(F)F)cc2)cc1)C(=O)Cn1c(SCc2cccc(F)c2F)cc(=O)c2ccccc21
Cc1[nH]c(C)c(-c2ccc(OCCOc3ccc(C(F)(F)F)cn3)cc2)c(=O)c1Br
CC(C)CCOc1ccc(NC(=O)c2cccs2)cc1
CCN1CCN(c2ccc(Nc3ccnc4ccc(Br)cc34)cc2)CC1
CC1(C)N=C(NC(=O)Nc2ccc([N+](=O)[O-])cc2)N=C(N)N1OCc1cccc2ccccc12
CC(O)C1CCCCN1C(=O)c1cccc(-c2cccc(-c3nc4ccc(F)cc4[nH]3)c2)c1 (stereo unspecified)
COc1cccc(-c2cccc(-c3ccc(NC(=O)c4ccc([N+](=O)[O-])o4)cc3)n2)c1
N#Cc1ccc2c(c1)CN(C1CCC(NC(=O)c3cc(-c4ccc(Cl)cc4)cs3)CC1)CCC2 (stereo unspecified)
CCOc1ccc2nc3cc(NC(=O)c4ccco4)ccc3c(N)c2c1
COc1ccc2ncc(F)c([C@@H](O)CN3CCC(NCc4cc5c(cn4)OCS5)CC3)c2c1
FC(F)(F)c1ccc2nccc(NCc3ccccc3)c2c1
COc1ccc(CN2CCCN(Cc3cccc(C(=O)Nc4ccc(C(C)(C)C)cc4)c3)CC2)cc1
CCc1ccc(C(=O)NC(=O)c2ccccc2O)cc1
COc1ccc(N2CCN(CCCNC(=O)c3ccc(NC(=O)c4cc(Cl)cc(Cl)c4)cc3)CC2)c(OC)c1
CCCC(=O)Nc1ccc(OCCCN(Cc2ccccc2F)c2ccc(C#N)c(C(F)(F)F)c2)cc1
CN(C)c1ccc(C2c3nc[nH]c3CCN2C(=O)Nc2cccc([N+](=O)[O-])c2)cc1 (stereo unspecified)
COc1cccc(NC(=O)Nc2ccc(Nc3nc(C)cc(N(C)C)n3)cc2)c1
CCn1ncc2c(N3CCCC3=O)cc(C(=O)N[C@@H](Cc3ccccc3)[C@H](O)CNC(C)(C)c3cccc(C(F)(F)F)c3)cc21
Fc1cccc(COc2ccc(-n3ccc4c(NCCCn5ccnc5)ncnc43)cc2Cl)n1
N#Cc1cccc(C(=O)NC2CCN(CCCCCNC(=O)/C=C/c3ccc(Cl)c(Cl)c3)CC2)c1
Cc1[nH]c(C)c(-c2ccc(C(=O)c3ccc(Cl)cc3)cc2)c(=O)c1Cl
Fc1ccc(-c2nc(NCc3cccc(C(F)(F)F)c3)nn2-c2cccc(C(F)(F)F)c2)cc1C(F)(F)F
